Source: PubChem BioAssay (NCATS)
Results filed as inconclusive are left out. Entries that show only a call come without a potency. Activity calls are given as the source filed them. Calls come from the whole dose curve; as a rule, active = well fitted curve in the direction sought with a large enough effect; inconclusive = small, poorly fitted or top-dose-only effect, or another doubt; inactive = no such curve, though single readings can be large; an effect the other way counts as inactive or inconclusive.

What was measured:
[1] = molecular target: Aldehyde dehydrogenase, mitochondrial (Homo sapiens) (UniProt P05091); assay: qHTS for Inhibitors of the Aldehyde Dehydrogenase Family (ALDH2) Primary screen (AID 2061308); note: nearly all actives have a fitted effect of over 55% in size
[2] = molecular target: Retinaldehyde dehydrogenase 3 (Homo sapiens) (UniProt P47895); assay: qHTS for Inhibitors of the Aldehyde Dehydrogenase Family (ALDH1A3) Primary screen (AID 2061315)

With `O=C1CCCC2=C1C(c1ccncc1Br)N=C(Nc1nc3ccccc3o1)N2` (stereo unspecified) the Potency [1] was “inactive” and the Potency [2] was “inactive”.
For `O=C(O)c1ccc(O)c2ncc(N3CCCC3)cc12`, the Potency [1] was “inactive” and the Potency [2] was “inactive”.
With `COc1ccc(-c2ccc3ncnc(NCc4ccc(C)o4)c3c2)cc1OC` the Potency [1] was “inactive” and the Potency [2] was “inactive”.
`Cc1cc(NS(=O)(=O)c2ccc(NC(=O)Cc3cccc(Cl)c3)cc2)no1` was tested, and the Potency [1] was “inactive” and the Potency [2] was “inactive”.
In the case of `Cc1cc(-c2nnc3n2CCCCC3)c(C)n1-c1ccccc1`, the Potency [1] is reported as “inactive” and the Potency [2] is reported as “inactive”.
`COc1cc(C2CC(=O)Nc3c2cc(Br)c2ccccc32)cc(OC)c1OC` (stereo unspecified) was tested, and the Potency [1] was “inactive” and the Potency [2] was “inactive”.
`Nc1nc(NCc2ccc(-c3cccnc3)cc2)c2ccccc2n1` was tested, and the Potency [1] was “inactive” and the Potency [2] was “inactive”.
`O=S(=O)(Nc1nccs1)c1ccc(NCc2cc(F)ccc2O)cc1` was tested, and the Potency [1] was “inactive” and the Potency [2] was “inactive”.
For `Cc1cc(-c2nnc3n2CCCCC3)c(C)n1-c1cccc(Cl)c1`, the Potency [1] was “inactive” and the Potency [2] was “inactive”.
With `Cc1ccc(OC2=NS(=O)(=O)c3ccccc32)cc1` the Potency [1] was “inactive” and the Potency [2] was “inactive”.
With `O=C(O)C1CCC(C(=O)Nc2ccc([S+](=O)([O-])Nc3nccs3)cc2)CC1` (stereo unspecified) the Potency [1] was “inactive” and the Potency [2] was “inactive”.
In the case of `c1nc(N2CCOCC2)c2cc(-c3ccc4c(c3)OCO4)ccc2n1`, the Potency [1] is reported as “inactive” and the Potency [2] is reported as “inactive”.
For `CCC(C)N(C)C(=O)Cn1nc(-c2ccc(C)cc2)ccc1=O` (stereo unspecified), the Potency [1] was “inactive” and the Potency [2] was “inactive”.
`O=C(NCCc1ccccc1)C1CCN(c2nc(-c3ccc(Br)cc3)cs2)CC1` was tested, and the Potency [1] was “inactive” and the Potency [2] was “inactive”.
`CC(C)(C#CCSc1nnc(-c2cccc3ccccc23)o1)OC(=O)c1ccc(F)cc1` was tested, and the Potency [1] was “inactive” and the Potency [2] was “inactive”.
In the case of `Nc1ccccc1CNc1ccc(S(=O)(=O)Nc2nccs2)cc1`, the Potency [1] is reported as “inactive” and the Potency [2] is reported as “inactive”.
For `CC(=O)Nc1sc2c(c1-c1cccs1)CCNC2`, the Potency [1] was “inactive” and the Potency [2] was “inactive”.
`CC(C)(C)[C@H](NC(=O)c1ccc(N)c(Cl)c1)C(=O)N1CCC[C@H]1C(=O)N[C@H](C#N)Cc1nn[nH]n1` was tested, and the Potency [1] was “inactive” and the Potency [2] was “inactive”.
